TSHR antag: blocks TSH signaling through the human TSH receptor | TSHR-expressing cells, TSH-stimulated cAMP HTRF, 2 h; stronger effect = lower value | 0.2% of 330,000 active | AID 504810 | activity change, negative = inhibition, % at 11.5 µM;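 active means activity change below a set negative limit, meaning inhibition stronger than a set level, cut at about -70% in these data; inconclusive means activity change between two set negative limits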; further: on the % scale 0 is the no-effect control and ±100 the full control effect
Target sequence (P16473 whole entry, looked up): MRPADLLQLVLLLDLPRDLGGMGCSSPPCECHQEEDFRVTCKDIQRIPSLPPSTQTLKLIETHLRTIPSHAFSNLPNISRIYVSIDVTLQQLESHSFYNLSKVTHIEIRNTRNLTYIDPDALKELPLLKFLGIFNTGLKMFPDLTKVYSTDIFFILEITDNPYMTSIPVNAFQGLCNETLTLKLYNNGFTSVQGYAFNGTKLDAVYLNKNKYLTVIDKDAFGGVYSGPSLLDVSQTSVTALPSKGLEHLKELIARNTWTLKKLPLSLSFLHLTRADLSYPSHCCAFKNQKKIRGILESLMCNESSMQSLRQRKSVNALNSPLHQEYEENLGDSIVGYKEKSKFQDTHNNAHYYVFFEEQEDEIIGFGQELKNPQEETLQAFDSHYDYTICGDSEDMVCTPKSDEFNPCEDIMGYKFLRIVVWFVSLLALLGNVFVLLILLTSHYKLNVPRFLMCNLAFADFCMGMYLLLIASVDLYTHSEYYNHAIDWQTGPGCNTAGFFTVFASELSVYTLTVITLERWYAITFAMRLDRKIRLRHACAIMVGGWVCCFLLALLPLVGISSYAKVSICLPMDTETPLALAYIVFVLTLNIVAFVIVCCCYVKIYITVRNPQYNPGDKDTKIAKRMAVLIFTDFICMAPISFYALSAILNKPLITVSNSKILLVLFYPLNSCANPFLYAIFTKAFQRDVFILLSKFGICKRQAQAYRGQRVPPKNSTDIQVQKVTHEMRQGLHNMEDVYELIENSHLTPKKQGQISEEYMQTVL
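Competitive HTRF cAMP read-out (cryptate anti-cAMP antibody, cAMP-d2; 30 min, room temperature) in freshly harvested TSHR cells. Compounds added before TSH at EC80 (4nM final), followed by 2 hours' incubation at 37 deg C.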
DRD3 antagonist: blocks the human D3 dopamine receptor. P35462. D3R cells, DiscoveRx beta-arrestin luminescence, antagonist mode; stronger effect = lower value. max response, negative = inhibition, %. 2.5% of 360,000 active; in the data active means max response below about -50%; inconclusive means no clear call, values can overlap the other calls; further: on the % scale 0 is the no-effect control and ±100 the full control effect
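Cells expressing the human receptor were seeded at 1500 cells/well, incubated overnight at 37 degrees C in 5% CO2, then exposed to library compounds with dopamine controls for 90 minutes at 37 degrees C before luminescent detection.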
B2AR arrestin: agonists driving beta-arrestin recruitment to human beta2-adrenergic receptor; P07550; beta-arrestin recruitment to beta2AR, cell-based reporter; Potency, µM (doses to about 46.1 µM), for the others: top-dose activation, hits mostly activators; 0.02% of 330,000 active; AID 492947; active means well fitted activation curve with a large enough effect; inconclusive means small, poorly fitted or top-dose-only effect;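 further: potency means the concentration at half of the fitted maximal effect; 0% = DMSO controls and full agonism = EC100 isoproterenol or metaproterenol; nearly all actives have a fitted effect of over 65% in size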
D3 ag: agonists of human D3 dopamine receptor. 0.58% of 410,000 active. AID 652048. max activation, %. D3R DiscoveRx beta-arrestin cells, luminescence, 90 min; in the data active means max activation above about 30%; further: 0% is about no effect
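Agonist-mode cell screen: cells plated at 1500/well and incubated overnight at 37 °C, then exposed to library compounds for 90 min at 37 °C. Detection reagent was added for 30–60 min at room temperature, and luminescence was read.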
Starred values were filed as active, the others as inactive; u = inconclusive; x = not tested or not shown; ! = not confirmed by another sample. Most compounds without a hit are left out; they make up all but 2.9% or so of the library.

SMILES	TSHR antag	DRD3 antagonist	B2AR arrestin	D3 ag
COc1ccccc1NC(=O)Cn1c(=O)n(CC(=O)NCc2ccccc2Cl)c(=O)c2sccc21	x	x	x	-19.8
Cc1ccc(NC(=O)CN2CCC(C(=O)c3ccc(F)cc3)CC2)cc1	-0.4	-68.6*	-0.3%	-9.7
Cn1c2ccsc2c2cnn(Cc3ccc(F)cc3)c(=O)c21	4.0	x	-0.7%	x
Cc1ccc(CNC(=O)CN2CCCC(C)C2)cc1 (centres undefined)	24.3	-71.5*	0.4%	-5.9
OCCC1CN(Cc2ccc3c(c2)CCO3)CCN1Cc1ccc(F)cc1 (centres undefined)	20.3	-59.3*	0.0%	-16.1
COc1c(C(=O)Nc2ccc(Cc3ccncc3)cc2)ccc2ccccc12	-16.7	10.6	-0.7%	34.2*
COc1ccc(-n2c(CCc3ccccc3)n[nH]c2=S)cc1	-5.5	-1.2	3.0%	-6.2
COC(Cn1c2c(c3cc(C)ccc31)CCCC2NCc1ccccc1)OC (centres undefined)	-9.6	-76.4*	-0.4%	-19.2
O=C1CC(=C(c2ccccc2)c2ccccc2)C(=O)N1CCCCN1CCN(c2cccc(Cl)c2)CC1	-1.4	-51.5*	-0.2%	23.4
NC(=S)Nc1cc2ccccc2c2ccccc12	36.3	-63.5*	-0.1%	-2.6
Cn1c(SCC(=O)NNC(=O)Nc2ccc(Cl)cc2)nnc1-c1ccccc1	-0.8	1.0	-0.1%	-11.4
CC(C)(C)c1ccc(C(=O)CC(=O)c2cc(Cl)ccc2O)cc1	-2.1	-57.0*	-0.1%	-4.9
O=C(c1ccccc1)c1ccccc1C(=O)N1CCN(Cc2ccccc2F)CC1	-4.5	14.7	0.1%	-0.5
Cc1cc(Br)cn2c(Cc3cccc(F)c3)c(-c3ccc(F)cc3)nc12	x	8.9	x	-2.0
CCCCC(=O)N(C)c1c(CC)nc2c(OCCC3CCCCC3)cccn12	x	-71.1*	x	-28.1
OC(CNCc1ccc(F)cc1)(c1ccc(F)cc1)c1ccc(F)cc1	21.6	-51.2*	0.2%	1.6
COc1ccc(OCC(=O)Nc2ccc3c(c2)nc(CN2CCCC2)n3C)cc1	12.0	-54.3*	-0.4%	-14.2
Cc1ccc(NC(=O)CCCN2C(=O)COc3ccc(C)cc32)c(Cl)c1	x	x	x	-18.8
Cn1ccc2c(N(Cc3ccccc3)Cc3ccccc3)cc3c(c21)C1CCC3C1 (centres undefined)	x	-55.7*	x	-10.2
Cc1ccc(C(=O)Cc2ccccc2)c(O)c1	x	-23.5	x	-2.6
CS(=O)c1nc(-c2ccc(Br)cc2)cc(-c2ccccc2)c1C#N (centres undefined)	-73.4*	-56.3*	12.3%	-2.6
COc1ccc(NC(=S)N(CCCN2CCCCC2)Cc2cccs2)cc1	3.9	-86.5*	-0.4%	-32.4
COc1ccccc1C=C1SC(=S)NC1=O	x	0.0	x	3.6
c1ccc2nc(N3CCN(Cc4ccc5c(c4)OCO5)CC3)cnc2c1	-0.9	u	0.5%	-11.8
COc1ccc(NS(=O)(=O)c2ccc(NS(=O)(=O)c3ccc4c(c3)OCCO4)cc2)cc1	x	x	x	-11.8
SMILES	TSHR antag	DRD3 antagonist	B2AR arrestin	D3 ag
COCCCNCCOc1cc(C(C)C)ccc1C	2.8	-66.3*	-0.1%	-3.8
CCOc1ccccc1C1c2[nH]c3ccccc3c2C[C@H]2C(=O)N(C3CCN(Cc4ccccc4)CC3)CC(=O)N12 (some centres undefined)	1.7	-104.8*	-0.5%	-37.8
CCCCCCCCCCCCN1[C@@H](CC(=O)O)c2cc(F)ccc2S1(=O)=O	x	1.3	x	40.4*
CC(C)C[C@H]1CNC(=O)C(=O)N1CC1CCN(CCC(C)(C)C)CC1	x	-20.5	x	-17.8
CCN(C(=O)c1cn(C)c(=O)c2ccccc12)c1cccc(C)c1	x	x	x	-17.1
O=C(NCCCN1CCN(c2ccc(F)cc2)CC1)Nc1ccc(Cl)cc1	x	x	x	-19.2
CCOC(=O)CCc1c(C)nc(SCCN2CCCC2)c(C#N)c1C	12.7	-55.5*	-0.1%	-7.5
COc1ccc(-c2[nH]ncc2CN2CCC(C(=O)c3ccc(F)cc3)CC2)cc1	-0.5	-90.2*	4.3%	-16.3
COCCCNc1nc2c(-c3cccc(Br)c3)nnn2c2ccccc12	x	x	x	-4.9
CCOC(=O)C1=C(CN2CCN(c3cccc(OC)c3)CC2)NC(=O)NC1c1ccc(OC)cc1 (centres undefined)	x	x	x	-14.1
CC(=O)c1cccc(OCc2cc(C(=O)NC3CCN(Cc4ccccc4)CC3)no2)c1	14.4	u	-0.6%	-18.4
CC(=O)O[C@H]1[C@@H](O)[C@H](O)[C@H](Oc2c(O)c(C)c3c4c2[C@@H](C)CC[C@@H]4[C@@H](C)C[C@H]3C=C(C)C)O[C@H]1C	6.4	95.9	0.0%	30.5*
Cc1c(NC(=O)c2nc3ccccc3nc2N2CCCCC2)cccc1[N+](=O)[O-]	x	x	x	6.1
COc1cc2c(cc1OC)C(c1ccc(O)cc1)NCC2 (centres undefined)	-10.4	6.8	0.3%	-1.1
Cc1cc(Br)cn2c(Cc3ccccc3)c(-c3cccc(Cl)c3)nc12	x	-60.1*	x	-2.2
Cc1ccc2c(c1)c1c3n2CCCN(Cc2ccccc2)C3CCC1 (centres undefined)	-32.4	-4.1	-0.4%	-18.1
Cc1ccc(S(=O)(=O)N2CCc3cc(C(=O)NCCc4ccccc4)ccc32)cc1	x	x	x	63.9*
COc1ccc(C(CNC(=O)c2cccc(S(=O)(=O)N3CCCC(C)C3)c2)N(C)C)cc1 (centres undefined)	-8.9	-65.0*	7.9%	-27.0
Cc1ccccc1OCC(=O)Nc1nnc(S(=O)(=O)N2CCCCCC2)s1	x	x	x	-5.6
C[C@@H]1CN([C@@H](C)CO)S(=O)(=O)c2ccc(Br)cc2O[C@H]1CN(C)C(=O)C1CCCCC1	x	-12.8	x	-4.3
Cc1cccc(C(=O)NCc2nnc(SCC(=O)NC3CCCC3)n2C)c1	5.2	-12.9	0.1%	-12.5
Cc1nc2ncnn2c(C)c1CCC(=O)NCCCN1CCN(c2cccc(Cl)c2)CC1	-6.0	-52.4*	-0.2%	9.5
Cc1ccc(OCC(=O)Nc2ccc3nn(-c4ccc(Cl)cc4)nc3c2)cc1	x	x	x	3.0
COc1ccccc1CNC(=O)CSc1ncc(C(=O)Nc2ccccc2)c(=O)n1C	1.2	-68.7*	0.2%	-9.7
CCOC(=O)c1ccccc1NC(=O)N1CCC(CN2CCOCC2)CC1	x	x	x	-12.0
SMILES	TSHR antag	DRD3 antagonist	B2AR arrestin	D3 ag
Cc1nc(-[n+]2nc(-c3ccncc3)nn2-c2ccccc2)sc1C	x	-101.8*	x	-23.0
N/C(Cc1cccc2ccccc12)=N\O	-7.7	19.0	-0.6%	30.1*
O=C(OCc1ccccc1)N1C=CCC[C@@H]1c1c(Cl)cccc1Br	x	0.0	x	-3.9
CCOC(=O)c1c(C)nc2c(c1-c1ccccc1)C(=O)c1ccccc1-2	-11.5	42.2	-0.3%	41.1*
CCC1Nc2ncnc(N3CCCCC3)c2N(Cc2ccc(Cl)cc2)C1=O (centres undefined)	-22.1	-64.8*!	-0.2%	-19.1
CC1CN(S(=O)(=O)c2cccc(C(=O)OCc3cc(=O)oc4cc(O)ccc34)c2)CC(C)O1 (centres undefined)	-21.3	-55.9*	0.2%	-10.2
C[C@H](CO)N1C[C@H](C)[C@@H](CN(C)C(=O)c2cnccn2)Oc2cc(C#CCC3CCCC3)ccc2S1(=O)=O	x	-61.5*	x	-6.7

Compound activity (PubChem BioAssay)
